These results are taken from PubChem BioAssay AID623911 (Vanderbilt High Throughput Screening Facility, 2012).

Hit rate of the full screen: of about 2,100 compounds, about 770 (37%) were called active. This is one part of the list. Unmarked numbers belong to inactive results.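 The calls were made as follows: active = by-eye trace score of 1 for enhancers or -1 for inhibitors, so actives lie on both sides (some results past the limit were not filed as active); inactive = score 0, or 3 fluorescent, or 4 baseline rise.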

The assay deals with G protein-activated inward rectifier potassium channel 2 (Homo sapiens) + G protein-activated inward rectifier potassium channel 1 (Homo sapiens) (UniProt P48051+P48549). Nature of the assay: GIRK1/2 thallium flux modulators, retest, confirmation, cell-based, HEK293 rmGlu8/hGIRK1/2, FluoZin-2 (AID 623911). The settings on record: HEK293 rmGlu8/hGIRK1/2, thallium flux FluoZin-2; actives lie on both sides; glutamate co-added at its EC20 level.
Chain of G protein-activated inward rectifier potassium channel 2 (Homo sapiens) + G protein-activated inward rectifier potassium channel 1 (Homo sapiens) (P48051 whole entry, looked up): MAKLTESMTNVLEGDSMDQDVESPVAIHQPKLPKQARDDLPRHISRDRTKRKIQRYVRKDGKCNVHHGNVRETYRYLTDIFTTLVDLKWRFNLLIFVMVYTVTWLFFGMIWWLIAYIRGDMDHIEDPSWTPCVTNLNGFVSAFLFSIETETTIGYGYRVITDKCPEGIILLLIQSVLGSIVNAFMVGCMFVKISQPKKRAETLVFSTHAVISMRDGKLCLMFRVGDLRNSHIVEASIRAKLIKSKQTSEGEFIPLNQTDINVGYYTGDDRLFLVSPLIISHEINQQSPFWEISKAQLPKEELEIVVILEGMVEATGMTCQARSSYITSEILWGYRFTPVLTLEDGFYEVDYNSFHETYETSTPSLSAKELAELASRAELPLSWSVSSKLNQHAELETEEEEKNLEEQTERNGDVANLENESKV
Chain of G protein-activated inward rectifier potassium channel 2 (Homo sapiens) + G protein-activated inward rectifier potassium channel 1 (Homo sapiens) (P48549 whole entry, looked up): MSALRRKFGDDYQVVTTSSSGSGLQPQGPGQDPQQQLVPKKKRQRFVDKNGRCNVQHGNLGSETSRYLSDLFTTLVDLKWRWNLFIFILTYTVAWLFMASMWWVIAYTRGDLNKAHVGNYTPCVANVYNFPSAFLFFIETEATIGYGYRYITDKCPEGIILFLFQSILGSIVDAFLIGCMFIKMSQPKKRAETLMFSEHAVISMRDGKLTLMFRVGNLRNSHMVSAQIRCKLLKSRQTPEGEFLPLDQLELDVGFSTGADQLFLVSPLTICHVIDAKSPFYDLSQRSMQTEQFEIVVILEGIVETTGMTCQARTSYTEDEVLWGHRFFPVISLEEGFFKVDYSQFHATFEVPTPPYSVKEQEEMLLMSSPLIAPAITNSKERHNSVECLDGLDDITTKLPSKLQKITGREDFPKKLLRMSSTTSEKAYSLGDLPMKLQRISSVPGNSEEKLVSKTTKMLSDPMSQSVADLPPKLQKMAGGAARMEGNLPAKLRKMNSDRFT
Take `COc1cccc(NC(=O)C(Sc2nc3ccccc3c(=O)n2CC(C)C)c2ccccc2)c1` (stereo not drawn): the manual score was 0.

For the compound `CNC(=S)N/N=C(\C)c1ccc(C)c(C)c1`, the manual score was 0.

On to `O=C(NC(=S)N1CCc2ccccc21)c1ccccc1Br`, for which the manual score was 1 (active).

For the compound `Cc1ccc(S(=O)(=O)c2c(C)cc(C)nc2Cl)c(C)c1`, the manual score is 0.

Turning to `O=C(CCn1c(=O)oc2ccccc21)N1CCN(c2ccccc2Cl)CC1`, the manual score was -1 (active).

In the case of `CCC1(C)CC(c2csc(N)n2)CCO1` (stereo not drawn), the manual score is 0.

In the case of `CCCCNC(=S)NC(=O)c1ccccc1Br`, the manual score is 0.5.

For `O=c1[nH]c(SCc2ccccc2Cl)nc2c1CCCC2`, the manual score is 0.

As for `CCOC(=O)N1CCN(c2ccc3nnnn3n2)CC1`, the manual score is 0.

Turning to `Cc1cccc2c(=O)cc(C)n(CC(=O)N3CCCCC3)c12`, the manual score is 0.

Regarding `CCN(CC)S(=O)(=O)c1csc(C(=O)NCc2ccccc2)c1`, the manual score was 0.

For the compound `COc1ccc(C/C(C)=N/NC(=S)Nc2ccccc2)cc1`, the manual score was 0.

`COc1cccc(-c2cc(C(=O)NC3CCCC3)no2)c1`: the manual score was 0.

As for `Cc1ccc(-c2c(C)sc(NC(=O)C3C4CCC(O4)C3C(=O)O)c2C(=O)OC(C)C)cc1` (stereo not drawn), the manual score is 0.

As for `CC(C)=CCC(C)(C)CNC(=O)NC1CCCCC1`, the manual score was 1 (active).

With `O=c1c(-c2ccccc2)nc(-c2ccccc2)cn1O`, the manual score is 1 (active).

With `O=C(NC(=S)Nc1ccccc1N1CCCC1)c1ccc(-c2cccc([N+](=O)[O-])c2)o1`, the manual score was 0.

For `S=C(NCCc1ccccc1)Nc1ccc(Cl)cc1Cl`, the manual score is -0.5.

Take `O=C(c1cc2nc(-c3ccccc3)cc(-c3ccccc3)n2n1)N1CCN(C(=O)c2ccco2)CC1`: the manual score was 0.

Turning to `COc1ccc2nc(N=Nc3ccc(O)c4ccccc34)sc2c1`, the manual score was 0.

Turning to `CN1C2C=C3C(C#N)=C(N)C(C#N)(C#N)[C@@H](c4ccsc4)[C@@H]3C1CC2` (stereo partly drawn), the manual score is -0.5.

As for `CC(C)(C)c1ccc(OCCON2C(=O)CCC2=O)c(Cl)c1`, the manual score is 0.

`Cc1ccc(-c2[nH]n3c(=O)c4c(nc3c2C)CCCC4)cc1`: the manual score is 0.

Consider `Cc1cc(C)n(-c2nnc(C)n2/N=C/c2ccccc2OCc2ccccc2Cl)n1`, for which the manual score was -1 (active).

In the case of `CC(C)c1nc(=S)n(-c2ccccc2)[nH]1`, the manual score is 0.

Consider `c1ccc(Cc2nnc(-c3ccccc3)o2)cc1`, for which the manual score was 0.

On to `S=C(Nc1ccc(Cl)cc1Cl)Nc1ccccc1Oc1ccccc1`, for which the manual score is 0.

For `O=C(NC(=S)N1CCCc2ccccc21)c1ccc(Br)cc1`, the manual score is 1 (active).

In the case of `CCOC(=O)c1cnc(SCC(=O)Nc2nc(C)c(C)s2)nc1N`, the manual score is 0.

As to `O=c1c2cccnc2[nH]c(=S)n1CCCN1CCN(c2ccc(F)cc2)CC1`, the manual score was 0.

For the compound `O=C(NC(=S)Nc1nc2c(s1)CCCC2)c1ccccc1`, the manual score was 0.

On to `COc1ccccc1C(=O)N1c2ccccc2Sc2ccccc21`, for which the manual score was -1 (active).

On to `CC(C)CC(=O)NC(=S)Nc1nc(-c2cccc3ccccc23)cs1`, for which the manual score was 0.

As to `C/C(=N\O)C(C)NC(=O)c1ccccc1` (stereo not drawn), the manual score was -0.5.

In the case of `COc1ccc(N(CC(=O)NCCSc2ccccn2)S(C)(=O)=O)cc1Cl`, the manual score is 0.

In the case of `O=C(NC(=S)N1CCN(c2ccc([N+](=O)[O-])cc2)CC1)c1ccc(F)cc1`, the manual score is 1 (active).

As for `COc1cccc(C(=O)Nc2nc(-c3ccccc3)c(-c3ccccc3)o2)c1`, the manual score is 1 (active).

For the compound `NS(=O)(=O)c1ccc(NC(=O)C2COc3ccccc3O2)cc1` (stereo not drawn), the manual score was 0.

`Cc1ccccc1OCC(=O)N/N=C/c1cccn1C`: the manual score is 1 (active).

As to `CN(C)CCCOc1ccc(C(C)(C)c2ccccc2)cc1`, the manual score was 0.

Take `COc1ccc(NC2=NC(=S)N(c3ccccc3C)C23CCCCC3)cc1`: the manual score is 1 (active).

Turning to `COc1ccc(N2CCN(c3nc4c(c(=O)n(C)c(=O)n4C)n3Cc3ccccc3)CC2)cc1`, the manual score was -1 (active).

As for `CN(c1ccccc1C(=O)Nc1ccccc1C(=O)NCc1ccco1)S(C)(=O)=O`, the manual score was 0.

In the case of `CCOC(=O)c1cc(-c2ccc(Cl)cc2)nc2c1c(C)nn2CCC#N`, the manual score was 0.

Take `CC(=C/c1ccccc1)/C=N/n1c(-c2ccco2)n[nH]c1=S`: the manual score was 0.

Regarding `Cc1nc(NCCc2ccc(S(N)(=O)=O)cc2)c2c(C)c(C)sc2n1`, the manual score is 1 (active).

With `Cc1cccc(C(=O)CC(=O)c2cc(Cl)ccc2O)c1`, the manual score was 0.5.

As for `CC1CCCC(NC(=S)Nc2ccc(SC(F)F)cc2)C1C` (stereo not drawn), the manual score is 1 (active).

For `Cc1cccc(NC(=S)NC(=O)c2cc(-c3ccccc3)nc3ccccc23)c1`, the manual score is 0.

For the compound `CCOC(=O)c1c(-c2ccccc2)csc1NC(=S)NC`, the manual score was 1 (active).

As to `Cc1conc1NC(c1cccs1)c1ccc2cccnc2c1O` (stereo not drawn), the manual score is 0.

As for `Cc1ccc(-n2ncc3c(SCc4ccccc4)ncnc32)cc1`, the manual score was 1 (active).

As for `COC(=O)c1c(NS(=O)(=O)c2ccc(C)cc2)sc2c1CCC(C)C2` (stereo not drawn), the manual score is 0.

As for `C=CCn1c(=S)[nH]c2ccccc2c1=O`, the manual score is 1 (active).

In the case of `CC1CCC(n2c(=S)[nH]c3ccccc3c2=O)CC1` (stereo not drawn), the manual score is 0.5.

Turning to `Cc1ccc(-c2[nH]nc3c2C(c2ccoc2)C(C#N)=C(N)O3)cc1C` (stereo not drawn), the manual score is 0.

As for `O=c1c2cc(Cl)ccc2[nH]c(=S)n1Cc1ccco1`, the manual score is 1 (active).

As for `Cc1cccc(C)c1NC(=O)C(NC(=O)c1ccccn1)c1ccc([N+](=O)[O-])cc1` (stereo not drawn), the manual score was 0.

`COC(=O)c1[nH]c2ccc(C)cc2c1NC(=O)CCN1CCN(Cc2ccc3c(c2)OCO3)CC1`: the manual score is -1 (active).

Consider `CCOC(=O)c1c(CNCCN(CC)CC)n(C)c2cc(Br)c(OC)cc12`, for which the manual score is -1 (active).

Turning to `CCOC(=O)C1=NN(C(=O)c2ccc(C)cc2)C(O)(c2ccc(Cl)cc2)C1` (stereo not drawn), the manual score was 1 (active).

As for `CC1CCN(c2ncccc2C(=O)O)CC1`, the manual score is 0.

Turning to `C=CCN1C(=O)/C(=C2/Sc3ccccc3N2C)SC1=Nc1c(C)n[nH]c1C`, the manual score is 0.

Take `Fc1ccccc1/C=N/NC(=S)Nc1ccc(Cl)cc1Cl`: the manual score was 0.

As to `Cc1ccc2nsnc2c1NC(=S)NC(=O)c1ccco1`, the manual score was 1 (active).

Turning to `CNC(=O)c1ccc2nc(NC(C)=O)sc2c1`, the manual score is -0.5.

With `CSc1ccccc1C(=O)Nc1cccc(C(C)=O)c1`, the manual score is 0.

As to `O=C(Cc1cccs1)Nc1cccnc1`, the manual score is 0.

In the case of `CC(C)c1ccc2occ(-c3nn[nH]n3)c(=O)c2c1`, the manual score is 0.

Regarding `Cc1ccc(N=C2CCCN2Cc2ccccc2)c(C#N)c1`, the manual score was -1 (active).

As for `CN(C)S(=O)(=O)N(CC(=O)Nc1ccc2ccccc2c1)c1ccccc1`, the manual score is 1 (active).

Turning to `CC(C)c1ccccc1NC(=O)COC(=O)/C=C/c1cccc([N+](=O)[O-])c1`, the manual score was 0.

As to `COc1ccc(NC(=S)SC)cc1OC`, the manual score is 0.

Turning to `O=C(c1ccc(Br)o1)N1CCN(c2ccc3nnc(-c4ccc(F)cc4)n3n2)CC1`, the manual score was 0.

In the case of `Cc1ccc(-c2nc3ccccc3o2)cc1NC(=S)NC(=O)c1cc2ccccc2o1`, the manual score was 0.

Take `CN(CCNC(=O)c1cc2c(=O)n(C)c3ccccc3c2n1C)Cc1ccccc1`: the manual score is -1 (active).

Turning to `Cn1c(SCC(=O)N2c3ccccc3CCc3ccccc32)nnc1-c1ccc(O)cc1`, the manual score was 0.

As to `CCOc1ccc(-c2nc(-c3cccnc3)no2)cc1OCC`, the manual score is 0.

For `O=C(NNC(=S)Nc1ccccc1)c1cccc(Br)c1`, the manual score is 0.

Turning to `N=c1c(C(=O)NCc2ccco2)cc2c(=O)n3ccccc3nc2n1CCc1ccccc1`, the manual score is -1 (active).

As for `COc1ccc(-c2nnc3sc(C4CCCCC4)nn23)cc1OC`, the manual score was 0.

Turning to `COC(=O)c1ccc(C(=O)OC)c(NC(=O)CSc2nc(-c3ccco3)cc(C(F)(F)F)n2)c1`, the manual score is -0.5.

For `Nc1nc(Nc2ccccc2)nc(NCc2ccco2)c1[N+](=O)[O-]`, the manual score was 0.

For the compound `S=c1[nH]nc(-c2cc3ccccc3o2)n1Cc1ccccc1`, the manual score is 0.5.

For `Cc1nnc2n(C3CCCCC3)c(=O)c3c4c(sc3n12)COC(C)(C)C4`, the manual score was 0.

Consider `Cc1oc(-c2ccccc2)nc1CS(=O)CC(=O)O` (stereo not drawn), for which the manual score was 1 (active).

For `Cn1c2ccccc2c2cc(C(=O)NNS(=O)(=O)c3ccc(F)cc3)sc21`, the manual score was 0.

`Cc1ccc(C2CC2C(=O)NNC(=S)Nc2cccc(C)c2)cc1` (stereo not drawn): the manual score is 0.

With `Cc1c(N2C(=O)CS/C2=N\N=C\c2ccccc2O)c(=O)n(-c2ccccc2)n1C`, the manual score was 0.

As for `NC(=O)SCC(=O)Nc1cccc(Cl)c1`, the manual score is 1 (active).

As to `CN1/C(=C\C=C2/C(=O)Oc3ccccc3C2=O)C(C)(C)c2ccccc21`, the manual score was 3.

For the compound `CC(Oc1ccc(Cl)cc1Cl)C(=O)NC(=S)N1CCc2ccccc21` (stereo not drawn), the manual score was 1 (active).

For the compound `O=C(c1cccc(F)c1)N1CCN(Cc2ccco2)CC1`, the manual score was 0.

`CCC(c1nnnn1Cc1ccc(OC)cc1)N(CCCO)Cc1cc2cc3c(cc2[nH]c1=O)OCO3` (stereo not drawn): the manual score is 0.

For the compound `CCCCN(Cc1ccccc1)S(=O)(=O)c1ccc2[nH]c(=O)oc2c1`, the manual score was 0.

Turning to `Cc1cc(C)nc(N(C#N)Cc2ccc(Br)cc2)n1`, the manual score is -1 (active).

`COc1cccc(NC(=O)NC2(C(F)(F)F)Oc3ccccc3O2)c1`: the manual score was 0.

Regarding `COc1ccc(Cn2nnnc2C(c2ccccc2Cl)N2CCN(C3CCCC3)CC2)cc1` (stereo not drawn), the manual score is -1 (active).

Take `CC(C)CC(=O)Nc1cccc2c1C(=O)N(c1ccccc1)C2=O`: the manual score was -0.5.

`S=C(N/N=C/c1ccccc1Cl)Nc1ccccc1`: the manual score was 0.5.

For the compound `COCCn1c(CN(Cc2ccccc2)Cc2ccccc2)nc2c1c(=O)n(C)c(=O)n2C`, the manual score was -1 (active).

For the compound `Fc1cc(F)c2nc(Nc3nc4c(F)cccc4s3)sc2c1`, the manual score was 0.5.

For the compound `O=C(c1ccc(COc2c(F)c(F)c(F)c(F)c2F)o1)N1CCN(Cc2ccc3c(c2)OCO3)CC1`, the manual score is 0.
